The structures appear in SMILES notation. Where “and” joins values, the source holds several entries; their conditions need not be identical. Equal values may be shown once.

For the assay, the system named is DIPGX29 (H3.3 K27M diffuse intrinsic pontine glioma line). The assay is described as follows: growth inhibition (% activity, log2 RLU normalised to DMSO / staurosporine); higher = more growth inhibition. The note with it: 33 µM. The essentials:
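Approved drugs, at a single final concentration of about 33 μM, were applied in triplicate to pHGG cell lines and H9-derived neural stem cells for 7 days at 37 °C, 5% CO2. The growth-inhibition value is the replicate median of log2-transformed CellTiter-Glo luminescence normalised per plate to % activity between solvent and positive control wells.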
With `O=C(O)c1cccnc1Nc1cccc(C(F)(F)F)c1`, the growth inhibition was -0.796%.

Regarding `C=C(c1ccc(C(=O)O)cc1)c1cc2c(cc1C)C(C)(C)CCC2(C)C`, the growth inhibition amounted to 8.85%.

For `CC1(C)S[C@@H]2[C@H](NC(=O)Cc3ccccc3)C(=O)N2[C@H]1C(=O)O`, the growth inhibition is -0.211%.

`Cc1cn(C2C=CC(CO)O2)c(=O)[nH]c1=O` (stereo not drawn): the growth inhibition is 0.293%.

As to `CC(C)(C)C(=O)C(Oc1ccc(Cl)cc1)n1ccnc1` (stereo not drawn), the growth inhibition was determined as 0.826%.

As to `Cc1ccc(S(=O)(=O)NC(=O)NN2CCCCCC2)cc1`, the growth inhibition was -1.75%.

For `Cc1cc(C2CCCCC2)n(O)c(=O)c1`, the growth inhibition is 68.5% and 63.3%.

Turning to `OCCOCCN1CCN(C(c2ccccc2)c2ccc(Cl)cc2)CC1` (stereo not drawn), the growth inhibition is 3.87%.

On to `Oc1c(Br)cc(Br)c2cccnc12`, for which the growth inhibition is -0.427%.

With `COC(=O)C1=CO[C@@H](O[C@@H]2O[C@H](CO)[C@@H](O)[C@H](O)[C@H]2O)[C@@H]2C(CO)=CC[C@H]12`, the growth inhibition was -1.79%.

For the molecule `CCn1cc(C(=O)O)c(=O)c2ccc(C)nc21`, the growth inhibition is -2.16%.

Turning to `CCOC(=O)c1ccc(N)cc1`, the growth inhibition is -1.1%.

On to `CCCN1CCCC[C@H]1C(=O)Nc1c(C)cccc1C`, for which the growth inhibition was -0.141%.

On to `CC(C)[C@H]1CC[C@H](C(=O)N[C@H](Cc2ccccc2)C(=O)O)CC1`, for which the growth inhibition is -0.743%.

On to `NS(=O)(=O)c1cc2c(cc1Cl)NC(C(Cl)Cl)NS2(=O)=O` (stereo not drawn), for which the growth inhibition was determined as 1.16%.

On to `COc1cc2c(cc1OC)CC(=O)N(CCCN(C)C[C@H]1Cc3cc(OC)c(OC)cc31)CC2`, for which the growth inhibition was -0.791%.

As to `CCCc1nc(C)c2c(=O)nc(-c3cc(S(=O)(=O)N4CCN(CC)CC4)ccc3OCC)[nH]n12`, the growth inhibition is -1.2%.

As to `CCC(C)n1ncn(-c2ccc(N3CCN(c4ccc(OCC5COC(Cn6cncn6)(c6ccc(Cl)cc6Cl)O5)cc4)CC3)cc2)c1=O` (stereo not drawn), the growth inhibition was -0.782%.

Source of the values: the supplement of paper PMC8253809.
